Among the data in the supplement of paper PMC12340641 are relative growth recovery values, retold here.

Molecules are shown by their SMILES. Counter-ions that a name gives are not always drawn.

The test system of the assay is HEK293FT dCK*-IKZF1. Nature of the assay: relative growth recovery (pomalidomide 10 uM = 100%, DMSO = 0%); higher = more growth rescue (IKZF1 fusion degradation). Conditions: compound concentration: 5 uM; AraC concentration: 0.3 uM; overnight pretreatment + 4 days AraC. The gist of the method:
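On day 5, whole-well imaging was used to count Hoechst 33342-stained nuclei of HEK293FT cells stably carrying a deoxycytidine kinase–IKZF1 fusion. These cells had received 5 μM compound 2 h after seeding, followed after overnight at 37 °C by a nucleoside suicide substrate at 0.3 μM plus medium for 4 days. Growth recovery was normalised on each plate against a reference degrader and vehicle, which defined 100% and 0%, and values are duplicate means from separate days.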
Consider `C(=C\c1ccccc1)/CN1CCN(C(c2ccccc2)c2ccccc2)CC1`, for which the relative growth recovery turned out to be 1.06%.

For the compound `COc1nccnc1NS(=O)(=O)c1ccc(N)cc1` [sulfametopyrazine], the relative growth recovery is -1.09%.

As to `COC(=O)Nc1ccc(-c2nc(N3CCOCC3)c3cnn(C4CCN(Cc5cccnc5)CC4)c3n2)cc1`, the relative growth recovery is -12.9%.

In the case of `C=CCc1ccc(O)c(-c2cc(CC=C)ccc2O)c1` [Magnolol], the relative growth recovery is 2.08%.

As to `COc1ccc(CCN(C)CCc2ccc(OC)c(OC)c2)cc1OC`, the relative growth recovery was 1.83%.

Turning to `COc1cc(N2CCN(CCOCCOCCNC(=O)CNc3cccc4c3C(=O)N(C3CCC(=O)NC3=O)C4=O)CC2)ccc1Nc1ncc(Cl)c(Nc2ccccc2S(=O)(=O)C(C)C)n1` (stereo not drawn), the relative growth recovery was -4.32%.

Take `CC(C)(C)c1ccc(-c2nc3cccc(N4CCN(Cc5ccc6nccnc6c5)CC4)c3[nH]2)cc1`: the relative growth recovery stood at 9.79%.

On to `O=C1[C@H]2CCCC[C@H]2C(=O)N1CCCCN1CCN(c2nsc3ccccc23)CC1` [Perospirone], for which the relative growth recovery is 13.7%.

Turning to `Cc1coc2c1C(=O)C(=O)c1c-2ccc2c1CCCC2(C)C` [Tanshinone IIA (Tanshinone B)], the relative growth recovery came out at 0.345%.

`Clc1ccc(COC(Cn2ccnc2)c2ccc(Cl)cc2Cl)cc1` (stereo not drawn): the relative growth recovery was determined as 0.49%.

For the compound `Nc1ncc(Cc2ccc(Br)cc2)s1`, the relative growth recovery was -1.02%.

Turning to `CCOC(=O)Nc1ccc2c(c1)N(C(=O)CCN1CCOCC1)c1ccccc1S2` [moracizine], the relative growth recovery was -0.545%.

For `CC1(C)Oc2ccc(C#N)cc2[C@H](N(Cc2ncc[nH]2)c2ccc(Cl)cc2)[C@H]1O`, the relative growth recovery worked out at 1.01%.

For `CCCCC/N=c1/ccn(Cc2ccccc2)c2ccccc12`, the relative growth recovery was -2.79%.

As to `CC(C)/N=c1\cc2n(-c3ccc(Cl)cc3)c3ccccc3nc-2cc1Nc1ccc(Cl)cc1`, the relative growth recovery was 0.915%.

Regarding `O=C(Nc1ccc(Cl)cc1)Nc1ccc(Cl)c(Cl)c1` [Triclocarban], the relative growth recovery is -1.68%.

As for `Cc1cc(C2CCCCC2)n(O)c(=O)c1` [Ciclopirox], the relative growth recovery was -11.9%.

In the case of `CC1=C(C(=O)OC(C)C)C(c2cccc([N+](=O)[O-])c2)C(C(=O)OC2CN(C(c3ccccc3)c3ccccc3)C2)=C(N)N1` (stereo not drawn) [Azelnidipine], the relative growth recovery is 0.07%.

Take `O=C(O)c1cc(/N=N/c2ccc(O)c(C(=O)O)c2)ccc1O`: the relative growth recovery was determined as 3.38%.

Turning to `CC[C@@]1(O)C(=O)OCc2c1cc1n(c2=O)Cc2cc3c(CN(C)C)c(O)ccc3nc2-1` [Topotecan (Hydrochloride)], the relative growth recovery is -15.9%.

For `C/C(=N\NC(=S)N1CCC1)c1ccccn1`, the relative growth recovery was -12.9%.

Regarding `CCN(CC)CCCC(C)Nc1c2ccc(Cl)cc2nc2ccc(OC)cc12` (stereo not drawn), the relative growth recovery is -13.4%.

Regarding `CC(C)(C)CC(C)(C)c1ccc(O)c(Cc2ccc(Cl)cc2Cl)c1`, the relative growth recovery is -7.76%.

For the compound `COc1cc(N2CCN(C)CC2)ccc1Nc1nccc(-c2cn(C)c3cnccc23)n1`, the relative growth recovery is -0.12%.

Take `c1ccc2c(c1)CCC[C@H]2Nc1nc2ccccc2[nH]1`: the relative growth recovery was -0.405%.

On to `N#CC(c1ccccc1)(c1ccccc1)c1ccccc1Cl`, for which the relative growth recovery was -0.3%.

On to `COc1cc(NS(=O)(=O)c2ccc(N)cc2)ncn1`, for which the relative growth recovery is -0.825%.

On to `COC(=O)C1=C(C)NC(C)=C(C(=O)OC)C1c1ccccc1[N+](=O)[O-]`, for which the relative growth recovery was -3.38%.

For the compound `Cc1ccc2c(Cl)cc(Cl)c(O)c2n1`, the relative growth recovery worked out at 0.855%.

For the compound `CC(=O)c1ccc(S(=O)(=O)NC(=O)NC2CCCCC2)cc1`, the relative growth recovery was 1.03%.

In the case of `Nc1ncnc2c1ncn2[C@@H]1O[C@H](COP(=O)(O)OP(=O)(O)OP(=O)(O)OP(=O)(O)OC[C@H]2O[C@@H](n3cnc4c(N)ncnc43)C(O)C2O)C(O)C1O` (stereo partly drawn) [P1,P4-DI(adenosine-5')tetraphosphate ammonium salt], the relative growth recovery turned out to be 1.01%.

On to `Cc1cccc(Nc2nc(-c3ccncc3)cs2)c1`, for which the relative growth recovery is -0.535%.

As for `COc1cccc2c1C(=O)c1c(O)c3c(c(O)c1C2=O)C[C@@](O)(C(=O)CO)C[C@@H]3O[C@H]1C[C@H](N)[C@@H](O)[C@H](C)O1` [Epirubicin Hydrochloride], the relative growth recovery is -13.7%.

As for `O=c1c(O)c(-c2ccc(O)c(O)c2)oc2cc(O)ccc12` [Fisetin (Fustel)], the relative growth recovery was -3.06%.

`Oc1cc(O)c2cc(O)c(-c3cc(O)c(O)c(O)c3)[o+]c2c1` [delphinidin]: the relative growth recovery is -1.78%.

On to `C1CCC(N/C(=N/C23CC4CC(CC(C4)C2)C3)N2CCOCC2)CC1`, for which the relative growth recovery was 1.62%.

Take `COCCOC(=O)C1=C(C)NC(C)=C(C(=O)OC(C)C)C1c1cccc([N+](=O)[O-])c1` (stereo not drawn): the relative growth recovery is 6.1%.

In the case of `Clc1ccc2c(N3CCN(CCCN4CCN(c5ccnc6cc(Cl)ccc56)CC4)CC3)ccnc2c1`, the relative growth recovery is -1.17%.
